Measured values as given in PubChem BioAssay (NCI).
Compounds without any hit were thinned out: in the full panel of roughly 83,000, 20% have a hit.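 Percent growth is the endpoint: 0 to 100 indicates growth inhibition (40 means 60% inhibition), 0 means no net growth, and negative values indicate cell death.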 A number with no mark means an inactive call. The source made the active and inactive calls. Rule for the calls: active = growth percent below 10; inactive = the rest.

Columns and labels:
Test in all cases: NCI-60 one-dose screen, 48 h (100 = growth as untreated, 0 = no growth, -100 = all killed)
Details in all cases: 10 µM
SK-MEL-2 melanoma = system: SK-MEL-2 melanoma
SN12C renal = system: SN12C renal
UO-31 renal = system: UO-31 renal
TK-10 renal = system: TK-10 renal
ACHN renal = system: ACHN renal
CAKI-1 renal = system: CAKI-1 renal
A498 renal = system: A498 renal
CCRF-CEM leukemia = system: CCRF-CEM leukemia
MOLT-4 leukemia = system: MOLT-4 leukemia
RPMI-8226 leukemia = system: RPMI-8226 leukemia
OVCAR-8 ovarian = system: OVCAR-8 ovarian
OVCAR-5 ovarian = system: OVCAR-5 ovarian
OVCAR-4 ovarian = system: OVCAR-4 ovarian
SK-OV-3 ovarian = system: SK-OV-3 ovarian
IGROV1 ovarian = system: IGROV1 ovarian
OVCAR-3 ovarian = system: OVCAR-3 ovarian
HS 578T breast = system: HS 578T breast
NCI/ADR-RES ovarian = system: NCI/ADR-RES ovarian
SR leukemia = system: SR leukemia

| Compound | growth (SK-MEL-2 melanoma) | growth (SN12C renal) | growth (UO-31 renal) | growth (TK-10 renal) | growth (ACHN renal) | growth (CAKI-1 renal) | growth (A498 renal) | growth (CCRF-CEM leukemia) | growth (MOLT-4 leukemia) | growth (RPMI-8226 leukemia) | growth (OVCAR-8 ovarian) | growth (OVCAR-5 ovarian) | growth (OVCAR-4 ovarian) | growth (SK-OV-3 ovarian) | growth (IGROV1 ovarian) | growth (OVCAR-3 ovarian) | growth (HS 578T breast) | growth (NCI/ADR-RES ovarian) | growth (SR leukemia) |
| --- | --- | --- | --- | --- | --- | --- | --- | --- | --- | --- | --- | --- | --- | --- | --- | --- | --- | --- | --- |
| CS(=O)(=O)Nc1ccc(OCc2nnc(-c3ccc(Cl)cc3)o2)c(F)c1 | 112% | 88.1% | 74.1% | 111% | 86% | 91.3% | 62.5% | 97.5% | 81% | 87.9% | 98.1% | 99.5% | 82.1% | 88.8% | 104% | 107% | 98.1% | 96.9% |  |
| CCOC(=O)c1c(C)n(-c2ccc(Cl)cc2)c2ccc(OC(=O)/C=C/c3ccccc3)cc12 | 64.2% | 86.6% | 83.1% | 96% | 98.7% | 103% |  | 75.1% | 69.8% | 67.6% | 88.8% | 108% | 81.6% | 93.9% | 88.3% | 77.7% | 82.6% | 61.7% | 26.7% |
| FC(F)(F)c1ccc(-c2ncc(-c3ccc(C(F)(F)F)cc3)c(NCc3cc(C(F)(F)F)cc(C(F)(F)F)c3)n2)cc1 | 69.9% | 34.2% | 37.1% | 86.9% | 27.4% | 37.5% |  | 46.7% | 59.3% | 53% | 44.5% | 79.4% | 81.3% | 82.4% | 65.6% | 31.9% | 71.9% | 68.5% | 83.7% |
| O=C(Nc1cccc(Cl)c1)Nc1cc2ncncc2cc1OCc1cccc(F)c1 | -24.3% (active) | 21.7% | 9.37% (active) | -3.16% (active) |  | 14.6% | -9.36% (active) | 2.81% (active) | 4.84% (active) | -0.539% (active) | 3.52% (active) | 29.6% | 22.4% | 28.1% | 19% | 12.6% | 45.9% | 13.6% | -1.31% (active) |
| COc1cccc(-c2nnc(COc3ccc(-c4nc5ccccc5[nH]4)cc3OC)o2)c1 | 99.3% | 85.9% | 87.9% | 132% | 103% | 98.7% |  | 44.9% | 71.5% | 51% | 67.3% | 119% | 103% | 107% | 101% | 102% | 102% | 89% | 7.26% (active) |
| CCN(CC)CCn1c(=N)n(CC(O)c2ccc(Cl)c(Cl)c2)c2ccccc21 (centres undefined) | 96.8% | 83.3% | 64.3% | 87.1% | 71.5% | 75.4% |  | 78.9% | 79.7% | 68.1% | 92.6% |  | 69% | 92.3% | 90.1% | 96.7% | 80.5% | 88.6% |  |
| Cc1ccc(-n2nnc3c(sc4ccccc43)c2=O)cc1 | 83% | 76.7% | 9.98% (active) | 56.7% | 15.2% | 48.7% | 102% | 76.3% | 90.6% | 46.1% | 50% | 90.3% | -23.6% (active) | 9.88% (active) | 23.5% | 37.1% | 23% | 53.7% |  |
| CCOC(=O)C1=C(Nc2ccc(OC)cc2)C(N)=NC1=N | 44.6% | 57% | 57.1% | 59.2% |  | 54.6% | 6.8% (active) | 15.8% | 26% | 24.7% | 54.5% | 65.6% | 59.8% | 34.1% | 65% | 17% | 48.5% | 28.4% | 4.05% (active) |
| O=C(COc1ccc(-c2nc3ccccc3[nH]2)cc1)N=Nc1c(O)[nH]c2ccccc12 | 113% | 91.7% | 93.4% | 128% | 98.7% | 99.2% |  | 4.95% (active) | 91.8% | 71.5% | 78.4% | 116% | 15.5% | 105% | 99.5% | 62.5% |  | 108% |  |
| O=C(NCCCl)c1cc(Cl)cc(Cl)c1 | 117% | 97% | 84% | 117% | 107% | 96.8% | 80.9% | 97.2% | 105% | 102% | 102% | 107% | 95.1% | 103% | 106% | 114% | 103% | 105% |  |
| NC(N)=NS(=O)(=O)c1ccc(Nc2ccc3nnc(-c4ccncc4)n3n2)cc1 | 131% | 94.6% | 78.6% | 112% |  | 106% | 95.5% | 109% | 101% | 104% | 96.7% | 100% | 103% | 104% | 113% | 110% | 99.6% | 105% | 96.9% |
| CC1(CO)CCCC12OCCO2 (centres undefined) | 95.2% | 100% | 93.7% | 107% |  | 101% | 94.1% | 97.3% | 107% | 100% | 106% | 97.3% | 111% | 111% | 104% | 108% |  | 113% | 93.3% |
| C#CCn1c(-c2cccc(OCCCCl)c2)nc2c1c(=O)n(C)c(=O)n2C | 81% | 84.5% | 50.5% | 101% |  | 69.2% | 83.6% | 13% | 2.33% (active) | 10.5% | 54.8% | 98.9% | 57% | 93.7% | 73.9% | 58.1% | 99% | 66.1% |  |
| CCCCCC(=O)N1c2ccccc2NC2=C(C(=O)CC(c3ccc(OC)c(OC)c3)C2)C1c1ccc(C(F)(F)F)cc1 (centres undefined) | 47.8% | 62% | 44.9% | 64.4% |  | 65.6% |  | 43.5% | 37% | 21.6% | 47.1% | 103% | 41.8% | 83.6% | 63% | 33.1% |  | 58.7% | 51.8% |
| COc1ccc(-c2nc3sc(-c4ccccc4)c(-c4ccccc4)n3c2/C=C/c2ccc(F)cc2)cc1 | 89.3% | 86.7% |  | 115% |  | 67% | 108% | 88.1% | 74.8% | 95.5% | 85% | 88.2% | 83.2% | 91.1% | 115% | 94.1% | 95.8% | 103% | 90.5% |
| O=C(Nc1ccc(CN2CCOCC2)cc1)c1ccc(-c2cc(Cl)ccc2Cl)o1 | 55.5% | 63.4% |  | 49.4% | 41.8% | 43.5% | 87.1% | 38.6% | 42.9% | -5.45% (active) | 36% | 72.1% | 50.6% | 81.5% | 34% | 70.9% | 72.2% | 46.9% | -12.9% (active) |
